Measured values from PubChem BioAssay (EPA / NIEHS).
Where “and” joins values, the source holds several entries; their conditions need not be identical. Equal entries are not always repeated. Calls of active or inactive are those of the source. Rule for the calls: active = hit-call score of the fitted dose curve at least 0.9, where 1 is the maximum; inactive = score below 0.9.

What was measured:
[1] = read-out: Transforming growth factor beta 1 (TGFb1), TGFB1 (gene 7040); test: BSK_KF3CT_TGFb1: BioMAP Diversity Plus: KF3CT Assay for Transforming growth factor beta 1 (TGFb1) Biomarker Activity (AID 2283072); conditions: primary human keratinocytes with fibroblasts; actives raise or lower the signal
Method in brief: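 TGF-b1 ELISA on a 24 h dosed co-culture of human keratinocytes and foreskin fibroblasts; cytotoxicity tracked in parallel cultures by SRB staining.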

[2] = read-out: C-C motif chemokine 2 (Homo sapiens) (UniProt P13500); test: BSK_KF3CT_MCP1: BioMAP Diversity Plus: KF3CT Assay for Monocyte Chemoattractant Protein 1 (MCP1/CCL2) Biomarker Activity (AID 2283073); conditions: primary human keratinocytes with fibroblasts; actives raise or lower the signal
Method in brief: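 KF3CT skin co-culture (keratinocytes/foreskin fibroblasts), 24 h post-dose; MCP-1 by ELISA; gain/loss of signal fit bidirectionally vs DMSO baseline.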

[3] = read-out: Matrix Metallopeptidase 9 (MMP9), MMP9 (gene 4318); test: BSK_KF3CT_MMP9: BioMAP Diversity Plus: KF3CT Assay for Matrix Metallopeptidase 9 (MMP9) Biomarker Activity (AID 2283074); conditions: primary human keratinocytes with fibroblasts; actives raise or lower the signal;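 for AC50: MMP9 protein level quantified by ELISA in the co-culture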
Method in brief: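 MMP-9 quantified by ELISA after 24 h chemical treatment of primary human skin keratinocyte/fibroblast co-cultures; gain or loss fitted against DMSO, with parallel SRB staining (0.1% SRB, 560 nm) for overt cytotoxicity.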

[4] = read-out: urokinase plasminogen activator (uPA), PLAU (gene 5328); test: BSK_KF3CT_uPA: BioMAP Diversity Plus: KF3CT Assay for urokinase plasminogen activator (uPA) Biomarker Activity (AID 2283075); conditions: primary human keratinocytes with fibroblasts; actives raise or lower the signal
Method in brief: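 ELISA read-out of uPA 24 h after dosing human skin keratinocytes co-cultured with foreskin fibroblasts. Signal change fitted both ways relative to DMSO; sulforhodamine B on parallel cultures marks overt cytotoxicity.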

CD40, CD40 (gene 958) = test: BSK_LPS_CD40: BioMAP Diversity Plus: LPS Assay for CD40 Biomarker Activity (AID 2283076); conditions: primary human HUVEC with PBMC; actives raise or lower the signal
Method in brief: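 ELISA readout of CD40 in HUVEC/PBMC co-culture (BSK_LPS system), 24 h post-dosing; bidirectional curve fit, DMSO baseline; parallel SRB total-protein staining for cytotoxicity.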

[5] = read-out: E-selectin (Homo sapiens) (UniProt P16581); test: BSK_LPS_Eselectin: BioMAP Diversity Plus: LPS Assay for Eselectin Biomarker Activity (AID 2283077); conditions: primary human HUVEC with PBMC; actives raise or lower the signal
Method in brief: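 ELISA readout of E-selectin, 24 h post-dose, HUVEC + PBMC co-culture (LPS system). Gain or loss of signal vs DMSO baseline, bidirectional fit.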

[6] = read-out: Interleukin-8 (IL8), CXCL8 (gene 3576); test: BSK_LPS_IL8: BioMAP Diversity Plus: LPS Assay for Interleukin-8 (IL8) Biomarker Activity (AID 2283078); conditions: primary human HUVEC with PBMC; actives raise or lower the signal
Method in brief: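 HUVEC + PBMC co-culture, LPS-activated; test chemicals dosed, IL-8 read by ELISA at 24 h. Bidirectional curve fit vs DMSO baseline (gain or loss of signal).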

[7] = BSK_LPS_SRB: Viability Assessment in the BioMAP Diversity Plus: LPS Assay (AID 2283079); conditions: primary human HUVEC with PBMC;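 note: total protein by sulforhodamine B absorbance as a cytotoxicity measure; measured one day after compound addition; fitted in both directions against DMSO so loss or gain of signal counts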
Method in brief: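 HUVEC + PBMC co-culture, LPS-stimulated; compound 24 h. 10% TCA fix, 0.1% SRB stain, A560. Bidirectional fit vs DMSO.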

[8] = read-out: Monocyte Chemoattractant Protein-1 (MCP1), CCL2 (gene 6347); test: BSK_LPS_MCP1: BioMAP Diversity Plus: LPS Assay for Monocyte Chemoattractant Protein-1 (MCP1) Biomarker Activity (AID 2283081); conditions: primary human HUVEC with PBMC; actives raise or lower the signal;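 for AC50: secreted MCP-1 protein quantified by ELISA in culture supernatant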
Method in brief: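 ELISA read-out of MCP-1 after 24 h chemical dosing of a human umbilical vein endothelial cell/peripheral blood mononuclear cell co-culture stimulated with LPS. Gain or loss of signal fitted relative to DMSO controls.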

[9] = read-out: Interleukin-1 alpha (IL1a), IL1A (gene 3552); test: BSK_LPS_IL1a: BioMAP Diversity Plus: LPS Assay for Interleukin-1 alpha (IL1a) Biomarker Activity (AID 2283080); conditions: primary human HUVEC with PBMC; actives raise or lower the signal
Method in brief: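 HUVEC/PBMC co-culture, LPS system; 24 h after dosing; IL-1a by ELISA; gain or loss of signal fitted bidirectionally vs DMSO baseline.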

Chain of E-selectin (Homo sapiens) (P16581 whole entry, looked up): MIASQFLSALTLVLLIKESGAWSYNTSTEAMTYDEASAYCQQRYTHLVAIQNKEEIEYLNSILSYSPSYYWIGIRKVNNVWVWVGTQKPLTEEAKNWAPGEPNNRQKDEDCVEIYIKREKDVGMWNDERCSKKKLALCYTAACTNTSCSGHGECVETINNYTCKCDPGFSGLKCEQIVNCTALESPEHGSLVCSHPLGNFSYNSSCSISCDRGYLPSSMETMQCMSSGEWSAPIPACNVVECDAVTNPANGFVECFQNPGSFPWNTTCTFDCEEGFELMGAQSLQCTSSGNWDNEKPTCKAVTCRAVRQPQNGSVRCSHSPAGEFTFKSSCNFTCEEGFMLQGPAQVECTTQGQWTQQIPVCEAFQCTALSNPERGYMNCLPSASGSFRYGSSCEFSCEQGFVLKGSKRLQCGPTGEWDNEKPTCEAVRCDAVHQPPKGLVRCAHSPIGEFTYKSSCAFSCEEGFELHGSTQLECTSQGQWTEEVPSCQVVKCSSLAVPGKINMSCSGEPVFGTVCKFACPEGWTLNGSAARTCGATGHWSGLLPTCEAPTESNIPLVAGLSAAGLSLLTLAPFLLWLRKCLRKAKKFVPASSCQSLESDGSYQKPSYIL

CCCCCCC(C)OC(=O)COc1nc(F)c(Cl)c(N)c1Cl (stereo not drawn)
AC50 [1]: 31.3 µM (active) | outcome [2]: inactive | outcome [3]: inactive | AC50 [4]: 20 µM (active) | AC50 (CD40, CD40 (gene 958)): 29.9 µM (active) | AC50 [5]: 30.7 µM (active) | AC50 [6]: 36.8 µM (active) | AC50 [7]: 38.4 µM (active) | AC50 [8]: 31 µM (active)

CCOC(=O)c1ccc(O)cc1
outcome [1]: inactive | outcome [2]: inactive | outcome [3]: inactive | outcome [4]: inactive | outcome (CD40, CD40 (gene 958)): inactive | outcome [5]: inactive | outcome [6]: inactive | outcome [7]: inactive

CCCOC(=O)c1ccc(C(=O)OCCC)nc1
outcome [1]: inactive | outcome [2]: inactive | outcome [3]: inactive | outcome [4]: inactive | outcome (CD40, CD40 (gene 958)): inactive | outcome [5]: inactive | outcome [6]: inactive | outcome [7]: inactive

c1ccc2[nH]c(-c3cscn3)nc2c1
outcome [1]: inactive | outcome [2]: inactive | outcome [3]: inactive | outcome [4]: inactive | outcome (CD40, CD40 (gene 958)): inactive | outcome [5]: inactive | outcome [6]: inactive | outcome [7]: inactive

CCCCOCCOCCOCc1cc2c(cc1CCC)OCO2
outcome [1]: inactive | outcome [2]: inactive | outcome [3]: inactive | outcome [4]: inactive | AC50 (CD40, CD40 (gene 958)): 20 µM (active) | outcome [5]: inactive | AC50 [6]: 13.3 µM (active) | AC50 [7]: 12.1 µM (active)

C=CCOC(Cn1ccnc1)c1ccc(Cl)cc1Cl (stereo not drawn)
outcome [1]: inactive | outcome [2]: inactive | outcome [3]: inactive | outcome [4]: inactive | AC50 (CD40, CD40 (gene 958)): 22.2 µM (active) | outcome [5]: inactive | outcome [6]: inactive | outcome [7]: inactive

CCCN(CCC)C(=O)SCC
outcome [1]: inactive | outcome [2]: inactive | outcome [3]: inactive | outcome [4]: inactive | outcome (CD40, CD40 (gene 958)): inactive | outcome [5]: inactive | outcome [6]: inactive | outcome [7]: inactive | outcome [9]: inactive

CN(C)C(=O)Nc1ccc(Cl)c(Cl)c1
outcome [1]: inactive | outcome [2]: inactive | outcome [3]: inactive | outcome [4]: inactive | outcome (CD40, CD40 (gene 958)): inactive | outcome [5]: inactive | outcome [6]: inactive | outcome [7]: inactive

CC(C)(C)[C@@H](O)[C@@H](Cc1ccc(Cl)cc1)n1cncn1
outcome [1]: inactive | outcome [2]: inactive | outcome [3]: inactive | outcome [4]: inactive | outcome [5]: inactive | outcome [6]: inactive | outcome [7]: inactive

O=C(O)c1ccccc1
outcome [1]: inactive | outcome [2]: inactive | outcome [3]: inactive | outcome [4]: inactive | outcome (CD40, CD40 (gene 958)): inactive | outcome [5]: inactive | outcome [6]: inactive | outcome [7]: inactive | outcome [8]: inactive

N#CSCSc1nc2ccccc2s1
AC50 [1]: 10.2 µM (active) and 11.5 µM (active) | AC50 [2]: 2.31 µM (active) and 11.1 µM (active) | AC50 [3]: 10.6 µM (active) and 10.3 µM (active) | AC50 [4]: 6.91 µM (active) and 11.5 µM (active) | AC50 [5]: 3.96 µM (active) and 8.13 µM (active) | AC50 [6]: 5.09 µM (active) and 9.38 µM (active) | AC50 [7]: 8.07 µM (active) and 9.64 µM (active)

S=C(S)NCCNC(=S)S.[Mn+2].[S-]C([S-])=NCCN=C([S-])[S-].[Zn+2]
outcome [1]: inactive | outcome [2]: inactive | outcome [3]: inactive | outcome [4]: inactive | outcome [5]: inactive | outcome [6]: inactive | outcome [7]: inactive

O=C(O)C1(C(=O)Nc2ccc(Cl)cc2Cl)CC1
outcome [1]: inactive | outcome [2]: inactive | outcome [3]: inactive | outcome [4]: inactive | outcome [5]: inactive | outcome [6]: inactive | outcome [7]: inactive

c1ccc(Nc2ccccc2)cc1
outcome [1]: inactive | outcome [2]: inactive | outcome [3]: inactive | outcome [4]: inactive | outcome (CD40, CD40 (gene 958)): inactive | outcome [5]: inactive | outcome [6]: inactive | outcome [7]: inactive | outcome [9]: inactive

CSC(=O)c1cccc2nnsc12
outcome [1]: inactive | outcome [2]: inactive | outcome [3]: inactive | outcome [4]: inactive | outcome (CD40, CD40 (gene 958)): inactive | outcome [5]: inactive | outcome [6]: inactive | outcome [7]: inactive

OB(O)O
outcome [1]: inactive | outcome [2]: inactive | outcome [3]: inactive | outcome [4]: inactive | outcome [5]: inactive | outcome [6]: inactive | outcome [7]: inactive

COc1nc(C)nc(NC(=O)NS(=O)(=O)c2ccccc2OCCCl)n1
outcome [1]: inactive | outcome [2]: inactive | outcome [3]: inactive | outcome [4]: inactive | outcome (CD40, CD40 (gene 958)): inactive | outcome [5]: inactive | outcome [6]: inactive | outcome [7]: inactive | outcome [9]: inactive

CCCCC(CC)COC(=O)c1ccccc1C(=O)O (stereo not drawn)
outcome [1]: inactive | outcome [2]: inactive | outcome [3]: inactive | outcome [4]: inactive | outcome (CD40, CD40 (gene 958)): inactive | outcome [5]: inactive | outcome [6]: inactive | outcome [7]: inactive | outcome [8]: inactive

C#C[C@]1(O)CC[C@H]2[C@@H]3CCC4=CC(=O)CC[C@@H]4[C@H]3CC[C@@]21CC
outcome [1]: inactive | outcome [2]: inactive | outcome [3]: inactive | outcome [4]: inactive | outcome [5]: inactive | outcome [6]: inactive | outcome [7]: inactive

O=C(Nc1ccc([N+](=O)[O-])cc1Cl)c1cc(Cl)ccc1O
outcome [1]: inactive | AC50 [2]: 148 nM (active) | AC50 [3]: 0.313 µM (active) | AC50 [4]: 0.266 µM (active) | AC50 (CD40, CD40 (gene 958)): 0.161 µM (active) | outcome [5]: inactive | AC50 [6]: 0.47 µM (active) | AC50 [7]: 0.445 µM (active) | AC50 [9]: 0.109 µM (active)

CCOC(=O)COc1cc(-n2ncc(C(F)(F)F)c(C)c2=O)c(F)cc1Cl
outcome [1]: inactive | outcome [2]: inactive | outcome [3]: inactive | outcome [4]: inactive | outcome [5]: inactive | outcome [6]: inactive | outcome [7]: inactive

CCSC(=O)N(CC(C)C)CC(C)C
outcome [1]: inactive | outcome [2]: inactive | outcome [3]: inactive | outcome [4]: inactive | outcome [5]: inactive | outcome [6]: inactive | outcome [7]: inactive

C[C@]12C[C@H](O)[C@H]3[C@@H](CCC4=CC(=O)CC[C@@]43C)[C@@H]1CC[C@@H]2C(=O)CO
outcome [1]: inactive | outcome [2]: inactive | outcome [3]: inactive | outcome [4]: inactive | outcome (CD40, CD40 (gene 958)): inactive | outcome [5]: inactive | outcome [6]: inactive | outcome [7]: inactive

O=C(c1ccc(O)cc1O)c1ccc(O)cc1O
outcome [1]: inactive | outcome [2]: inactive | outcome [3]: inactive | outcome [4]: inactive | outcome [5]: inactive | outcome [6]: inactive | outcome [7]: inactive

CCCCCOC(=O)COc1cc(N2C(=O)C3=C(CCCC3)C2=O)c(F)cc1Cl
outcome [1]: inactive | outcome [2]: inactive | AC50 [3]: 20 µM (active) | outcome [4]: inactive | outcome [5]: inactive | AC50 [6]: 20 µM (active) | outcome [7]: inactive

CCCN(CCC)c1c([N+](=O)[O-])cc(C(F)(F)F)c(N)c1[N+](=O)[O-]
AC50 [1]: 32.1 µM (active) | AC50 [2]: 30500 nM (active) | AC50 [3]: 33.6 µM (active) | AC50 [4]: 37.3 µM (active) | outcome [5]: inactive | outcome [6]: inactive | AC50 [7]: 13.8 µM (active)

CCOC(=O)C(C)Oc1ccc(Oc2nc3ccc(Cl)cc3o2)cc1 (stereo not drawn)
outcome [1]: inactive | outcome [2]: inactive | AC50 [3]: 9.61 µM (active) | outcome [4]: inactive | outcome (CD40, CD40 (gene 958)): inactive | outcome [5]: inactive | outcome [6]: inactive | outcome [7]: inactive

COC(=O)c1c(Cl)nn(C)c1S(=O)(=O)NC(=O)Nc1nc(OC)cc(OC)n1
outcome [1]: inactive | outcome [2]: inactive | outcome [3]: inactive | outcome [4]: inactive | outcome (CD40, CD40 (gene 958)): inactive | outcome [5]: inactive | outcome [6]: inactive | outcome [7]: inactive | outcome [9]: inactive | outcome [8]: inactive

CCOC(=O)[C@H](C)Oc1ccc(Oc2nc3ccc(Cl)cc3o2)cc1
outcome [1]: inactive | outcome [2]: inactive | outcome [3]: inactive | outcome [4]: inactive | outcome [5]: inactive | outcome [6]: inactive | outcome [7]: inactive

O=C(c1ccccc1)C1CCCCC1
outcome [1]: inactive | outcome [2]: inactive | outcome [3]: inactive | outcome [4]: inactive | outcome (CD40, CD40 (gene 958)): inactive | outcome [5]: inactive | outcome [6]: inactive | outcome [7]: inactive | outcome [8]: inactive
